Screening results (PubChem)
Shown are actives, neighbours in structure and some others; about 2.2% of the full set was active somewhere.
IEC-6 cytotox – cytotoxicity in IEC-6 intestinal epithelial cells, primary screen, cytotoxicity control for KLF5 inhibitor project, cell-based, luminescence; IEC-6 cytotoxicity, luminescence viability; inhibition, % at 5 µM; 290,000 compounds, 0.78% hits; in the data active = inhibition above about 22%;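 note: 0% = plate median of test compound wells and 100% = cytotoxic reference compound wells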
APP transl inh – inhibitors of APP translation via 5'UTR reporter, primary screen, APP 5'UTR luciferase, SH-SY5Y cells; AID 1285, 2008; SH-SY5Y APP 5'UTR-luciferase reporter, luminescence; 190,000 compounds, 0.82% hits; inhibition, % at 2 µM;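 active = inhibition above a set limit, derived from the sample mean plus 3 SD, cut at about 45% in these data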
BaF3 tox – parental Ba/F3 cell viability inhibition, counter-screen for JAK2V617F inhibitor project, murine pro-B, CellTiter-Glo luminescence | AID 1486, 2009 | 220,000 compounds, 1.1% hits | CellTiter-Glo ATP luminescence | inhibition, % at 5.6 µM;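 active = inhibition above a per-campaign cutoff, the mean inhibition of all tested compounds plus 3 SD, cut at about 27% in these data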;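 note: 0% = DMSO wells and 100% = JAK Inhibitor I control wells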
KLF5 inh – KLF5 expression inhibitors, primary screen, DLD-1 cells, luminescence; inhibition, % at 5 µM; 290,000 compounds, 0.23% hits; DLD-1 KLF5 promoter-luciferase reporter;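 active = inhibition above a per-plate limit of that plate's mean compound inhibition plus 3 SD, cut at about 60% in these data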;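 note: 0% = DMSO wells and 100% = LY294002 at 200 µM; higher means less KLF5 promoter-driven luciferase light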
aSyn 5UTR inh – MLPCN primary screen, SNCA 5' untranslated region. AID 1813, 2009. 300,000 compounds, 0.82% hits. inhibition, % (tested at 7.5 µM). alpha-synuclein 5'UTR reporter, inhibitor activity; in the data active = inhibition above about 60%;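 note: H4 neuroglioblastoma cells stably carrying SNCA 5'UTR luciferase fusion; 0% = DMSO wells and 100% = positive control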
Ba/F3 V617F tox – reduced viability of JAK2V617F-dependent Ba/F3 cells, primary screen, JAK2V617F inhibitor project, cell-based, Ba/F3 EpoR-JAK2V617F, luminescence; 220,000 compounds, 1.1% hits; inhibition, % at 5.6 µM; ATP luminescence;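 active = inhibition above the campaign mean plus 3 SD over all tested compounds, cut at about 24% in these data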;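 note: cytokine-independent growth of Ba/F3 cells driven by EpoR plus mutant JAK2; 0% = DMSO-treated cells and 100% = JAK inhibitor I control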
BaF3 tox 2 – parental Ba/F3 cell viability inhibition, counter-screen for JAK2V617F inhibitor project, murine pro-B, CellTiter-Glo luminescence; AID 1520, 2009; shares compounds with Ba/F3 V617F tox; inhibition, % at 5.6 µM; cells kept alive by added IL-3; 580 compounds, 31% hits;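 active = cell growth inhibition above the hit limit set in the earlier mutant JAK2 cell screen, cut at about 27% in these data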;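 note: plate controls were DMSO-treated cells for no effect and JAK Inhibitor I control wells for full effect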
JAK2V617F confrm – viability loss in Ba/F3 EpoR-JAK2V617F cells, confirmation, JAK2V617F inhibitor project, cell-based, luminescence, triplicate. 580 compounds, 66% hits. inhibition, % at 5.6 µM. CellTiter-Glo luminescence. AID 1521, 2009. shares compounds with Ba/F3 V617F tox;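 active = mean inhibition above the hit cutoff derived in the earlier primary screen, cut at about 25% in these data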;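 note: 0% = DMSO-treated cells and 100% = JAK inhibitor I control wells; higher means lower luminescence from reduced cell ATP and viability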
* hit, by the source's call.

For CSCCC(NC(=O)COc1ccccc1)C(=O)N1CCCC(C(F)(F)F)C1 (centres undefined) the results were aSyn 5UTR inh -2.
For CCCCOc1ccc(C(O)C(CN2CCCCC2)c2ccccc2)cc1 (centres undefined) the results were IEC-6 cytotox -5, APP transl inh 4, BaF3 tox 11, KLF5 inh -14, aSyn 5UTR inh -27 and Ba/F3 V617F tox -2.
Screening COC(=O)CCN(C(=O)C1C2CC3CC(C2)CC1C3)c1ccccn1 (centres undefined) returned IEC-6 cytotox -2, APP transl inh 10, BaF3 tox 7, KLF5 inh -43, aSyn 5UTR inh -10, Ba/F3 V617F tox 49*, BaF3 tox 2 -5 and JAK2V617F confrm -6.
For Fc1ccc(CSc2ncnc3sc4c(c23)CCCC4)cc1 the results were IEC-6 cytotox -4, APP transl inh -3, BaF3 tox 2, KLF5 inh -27, aSyn 5UTR inh 36, Ba/F3 V617F tox 99*, BaF3 tox 2 -3 and JAK2V617F confrm 0.
`COc1ccccc1CNS(=O)(=O)CCNC(=O)c1ccccc1` gave aSyn 5UTR inh -2.
NC(N)=Nc1cc2ccccc2c2ccccc12 was read as IEC-6 cytotox 9, BaF3 tox 9, KLF5 inh -13, aSyn 5UTR inh -23, Ba/F3 V617F tox 28*, BaF3 tox 2 3 and JAK2V617F confrm 33*.
Screening CC1=CC(C)C2(CO)COC(c3ccccc3O)C1C2C (centres undefined) returned IEC-6 cytotox -3, APP transl inh 3, BaF3 tox 3, KLF5 inh 11, aSyn 5UTR inh -12, Ba/F3 V617F tox 58*, BaF3 tox 2 -5 and JAK2V617F confrm 1.
Screening CC(=O)N1CCc2cc(S(=O)(=O)NCCCN3CCC(C)CC3)ccc21 returned IEC-6 cytotox 0, KLF5 inh -53 and aSyn 5UTR inh 1.
For CN1/C(=C\C(=O)Nc2ccc(Br)cc2)C(C)(C)c2ccccc21 the results were IEC-6 cytotox -11, APP transl inh -1, BaF3 tox 3, KLF5 inh -12, aSyn 5UTR inh 14 and Ba/F3 V617F tox -1.
`Cc1ccc(S(=O)(=O)NC(c2ccccc2)C(C)C(=O)n2nc(C)cc2C)cc1` (centres undefined) gave IEC-6 cytotox 5, APP transl inh -5, BaF3 tox 14, KLF5 inh 6, aSyn 5UTR inh 0, Ba/F3 V617F tox 64*, BaF3 tox 2 14 and JAK2V617F confrm 14.
`COc1ccc(CNC(NC(=O)c2ccccc2)(C(F)(F)F)C(F)(F)F)cc1` gave IEC-6 cytotox 8, APP transl inh 1, BaF3 tox 6, KLF5 inh -8, aSyn 5UTR inh 19 and Ba/F3 V617F tox 4.
CCOc1ccc(N2C(=O)CCC2=O)cc1 was read as IEC-6 cytotox 0, APP transl inh -12, BaF3 tox 0, KLF5 inh -30, aSyn 5UTR inh 17 and Ba/F3 V617F tox -4.
OCCSc1nnc(Nc2ccccc2)s1 was read as IEC-6 cytotox -2, APP transl inh -16, BaF3 tox -1, KLF5 inh -60, aSyn 5UTR inh -47, Ba/F3 V617F tox 65*, BaF3 tox 2 -7 and JAK2V617F confrm -9.
Screening COC1CCN(Cc2c(C(=O)N3CCN(C4CCCCC4)CC3)nc3ccccn23)CC1 returned IEC-6 cytotox -1, KLF5 inh -29 and aSyn 5UTR inh -1.
Screening Cc1nc(-c2ccccc2)cc(N2CCCC2)n1 returned IEC-6 cytotox 8, APP transl inh -1, BaF3 tox 0, KLF5 inh 4, aSyn 5UTR inh -35 and Ba/F3 V617F tox -1.
`COc1ccc2nc(C)cc(Sc3nc4ccccc4s3)c2c1` gave IEC-6 cytotox 18, BaF3 tox 5, KLF5 inh -22, aSyn 5UTR inh 5, Ba/F3 V617F tox 32*, BaF3 tox 2 17 and JAK2V617F confrm 55*.
Screening Cc1ccc2cc(CCNC(=O)CC(C)C)c(=O)[nH]c2c1 returned IEC-6 cytotox 7, APP transl inh -16, BaF3 tox 8, KLF5 inh -33, aSyn 5UTR inh 7, Ba/F3 V617F tox 69*, BaF3 tox 2 -3 and JAK2V617F confrm -2.
Screening O=C(CCl)N(C/C=C/c1ccccc1)c1ccc2c(c1)OCCO2 returned IEC-6 cytotox 4, APP transl inh -19, BaF3 tox 5, KLF5 inh -25, aSyn 5UTR inh -81, Ba/F3 V617F tox 40*, BaF3 tox 2 20 and JAK2V617F confrm 94*.
Screening C#CC[N+](C)(C)CC#Cc1ccc(Cl)cc1 returned IEC-6 cytotox 4, APP transl inh 7, BaF3 tox 18, KLF5 inh -2, aSyn 5UTR inh 11, Ba/F3 V617F tox 32*, BaF3 tox 2 28* and JAK2V617F confrm 83*.
`CCN1CCN(C(=O)NCc2ccccc2)CC1` gave IEC-6 cytotox 4, BaF3 tox 0, KLF5 inh 13, aSyn 5UTR inh -3 and Ba/F3 V617F tox -2.
`CCc1ccc(C2CC(=O)N3CN(c4ccccc4)CSC3=C2C#N)cc1` (centres undefined) gave IEC-6 cytotox 4, APP transl inh 1, BaF3 tox -1, KLF5 inh -7, aSyn 5UTR inh 12 and Ba/F3 V617F tox 3.
`O=C(OCc1c(Cl)cccc1Cl)c1ccncc1` gave IEC-6 cytotox -2, APP transl inh 5, BaF3 tox 0, KLF5 inh 15, aSyn 5UTR inh 6 and Ba/F3 V617F tox 0.
